Laboratory results reported in PubChem BioAssay (Tox21).
Inconclusive results are not listed. Activity calls are given as the source filed them. Unless noted, the call rests on the fitted dose curve; in most records, active means well fitted curve in the direction sought with a large enough effect in the repeat runs; inconclusive means weak or mixed curves; inactive means no such curve, though single readings can be large; an effect the other way counts as inactive or inconclusive.

Columns and labels:
[1] = qHTS assay for small molecules that induce genotoxicity in human embryonic kidney cells expressing luciferase-tagged ATAD5 (AID 651632); further: nearly all actives have a fitted effect of over 15% in size
How it was run: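 A rise in luciferase signal from ATAD5-tagged HEK293T cells marks genetic stress. Cells were exposed to compounds for 16 hr at 37C, 5% CO2, then luciferase was quantified after a 30 min room-temperature incubation with Amplite.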

[2] = qHTS assay for small molecule agonists of the p53 signaling pathway - cell viability (AID 651633; calls by dose curve;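 further: p53RE-bla HCT reporter cells with a stable beta-lactamase p53 reporter; series mostly up to about 83 µM; nearly all actives have a fitted effect of over 30% in size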)
How it was run: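 p53RE-bla cells were treated with compound for 16 hours at 37 C. Cytotoxicity was then measured as CellTiter-Glo luminescence after 30 min at room temperature.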

[3] = qHTS assay for small molecules that induce genotoxicity in human embryonic kidney cells expressing luciferase-tagged ATAD5 - cell viability (AID 651634; calls by dose curve; further: nearly all actives have a fitted effect of over 25% in size)
How it was run: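 Cytotoxicity counter-readout: after 15.5 hr compound treatment at 37C, live-cell protease activity in ATAD5-luciferase HEK293T cells measured by CellTiter-Fluor fluorescence, 30 min development at 37C.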

[4] = qHTS assay for small molecule disruptors of the mitochondrial membrane potential - cell viability (AID 720634; calls by dose curve;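 further: human HepG2 liver cancer cells; series mostly up to about 83 µM; nearly all actives have a fitted effect of over 20% in size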)
How it was run: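 Cytotoxicity was quantified from ATP content by CellTiter-Glo luminescence in the same wells as the MMP dye read-out. HepG2 (2,000 cells/well) were plated overnight and exposed to compounds for 1 hr at 37 C.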

[5] = qHTS assay for small molecule disruptors of the mitochondrial membrane potential (AID 720635)
How it was run: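 HepG2 cells exposed to compound 1 hr at 37C, then Mito-MPS dye 30 min. Ratio read of aggregate (540/590 nm) versus monomer (490/535 nm) fluorescence.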

[6] = qHTS assay to test for compound auto fluorescence at 590 nm (red) in HepG2 cells (AID 720674)
How it was run: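 Fluorescence at 590 nm emission following 540 nm excitation was recorded from HepG2 wells one hour after compound transfer, with DMSO-only wells as vehicle and Rose Bengal sodium equivalency as the scale.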

[7] = qHTS assay to test for compound auto fluorescence at 535 nm (green) in HepG2 cells (AID 720675)
[8] = qHTS assay to test for compound auto fluorescence at 460 nm (blue) in HEK293 cells (AID 720678)
How it was run: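 HEK293 cells (2,000 per well, medium with 10% dialyzed FBS) attached for 4-5 hr at 37C, then received compound and stood overnight at 37C, 5% CO2. Blue fluorescence was read at Ex/Em 405/460 nm and expressed relative to triamterene.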

[9] = qHTS assay to test for compound auto fluorescence at 590 nm (red) in HEK293 cells (AID 720679)
How it was run: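 HEK293 cells (2,000/well, medium with 10% dialyzed FBS) attached for 4-5 hr at 37C, received 23 nL compound and were incubated overnight at 37C, 5% CO2. Red fluorescence was then read at 540/590nm Ex/Em, referenced to Rose Bengal sodium.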

[10] = qHTS assay to test for compound auto fluorescence at 535 nm (green) in HEK293 cells (AID 720680)
[11] = qHTS assay to test for compound auto fluorescence at 460 nm (blue) in HEK293 cell free culture (AID 720681)
How it was run: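 Compounds were added to cell-free DMEM with 10% FBS and fluorescence read directly. The blue channel used 405 nm excitation and 460 nm emission, with triamterene as the reference fluorophore.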

[12] = qHTS assay to test for compound auto fluorescence at 535 nm (green) in HEK293 cell free culture (AID 720682)
How it was run: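 No cells present: wells hold DMEM supplemented with 10% FBS, into which compound or vehicle is pinned. Green emission is then recorded (485 nm excitation, 535 nm emission) and scaled to fluorescein.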

[13] = qHTS assay to test for compound auto fluorescence at 590 nm (red) in HEK293 cell free culture (AID 720683)
How it was run: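 Cell-free wells of DMEM with 10% FBS received compound, and intrinsic fluorescence was read at excitation/emission 540/590 nm. Values expressed as equivalence to Rose Bengal sodium.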

[14] = qHTS assay to test for compound auto fluorescence at 590 nm (red) in HepG2 cell free culture (AID 720684)
How it was run: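 Auto fluorescence equivalency versus Rose Bengal sodium, red channel Ex/Em 540/590 nm; compounds in cell-free MEM/10% FBS; DMSO vehicle control.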

[15] = qHTS assay to test for compound auto fluorescence at 460 nm (blue) in HepG2 cell free culture (AID 720685)
How it was run: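 Cell-free plates of MEM plus 10% FBS received 23 nL compound or DMSO vehicle; blue-channel (405/460 nm) intensity scored against triamterene as reference fluorophore.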

[16] = qHTS assay to test for compound auto fluorescence at 535 nm (green) in HepG2 cell free culture (AID 720686)
[17] = qHTS assay to test for compound auto fluorescence at 460 nm (blue) in HepG2 cells (AID 720687)
How it was run: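 HepG2 cells in MEM with 10% FBS, attached overnight at 37 C, were exposed to compound or DMSO for 1 hr at 37 C, 5% CO2. Blue fluorescence was read at 405/460 nm, with triamterene as reference fluorophore.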

[18] = biological target: Glucocorticoid receptor (Homo sapiens) (UniProt P04150); assay: qHTS assay to identify small molecule agonists of the glucocorticoid receptor (GR) signaling pathway (AID 720691; active means well fitted activation curve with a large enough effect in the signal ratio in the repeat runs, not every such curve was filed as active; the % refers to the signal ratio)
Glucocorticoid receptor (Homo sapiens), sequence (P04150 whole entry, looked up): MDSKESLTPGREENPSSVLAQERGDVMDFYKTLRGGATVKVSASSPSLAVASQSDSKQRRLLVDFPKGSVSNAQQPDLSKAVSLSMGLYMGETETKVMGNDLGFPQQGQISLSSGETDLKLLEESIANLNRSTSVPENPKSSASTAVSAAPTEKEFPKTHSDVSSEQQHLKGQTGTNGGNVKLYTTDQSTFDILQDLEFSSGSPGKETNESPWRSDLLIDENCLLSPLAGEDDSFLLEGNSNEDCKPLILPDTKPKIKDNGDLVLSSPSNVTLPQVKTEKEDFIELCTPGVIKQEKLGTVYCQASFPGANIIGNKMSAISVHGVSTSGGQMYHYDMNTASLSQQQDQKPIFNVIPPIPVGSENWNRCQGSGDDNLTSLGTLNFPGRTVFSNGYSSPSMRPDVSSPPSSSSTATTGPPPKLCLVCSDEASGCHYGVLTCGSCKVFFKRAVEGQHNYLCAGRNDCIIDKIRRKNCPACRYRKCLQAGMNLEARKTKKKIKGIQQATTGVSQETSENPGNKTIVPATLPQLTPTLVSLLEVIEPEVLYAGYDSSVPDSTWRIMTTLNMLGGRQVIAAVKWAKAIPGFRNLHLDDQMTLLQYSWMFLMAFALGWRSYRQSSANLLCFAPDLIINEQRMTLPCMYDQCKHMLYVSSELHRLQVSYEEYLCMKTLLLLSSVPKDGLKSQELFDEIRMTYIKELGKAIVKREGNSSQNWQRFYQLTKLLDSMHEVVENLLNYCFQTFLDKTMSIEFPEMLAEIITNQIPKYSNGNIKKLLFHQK
How it was run: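 Agonist-mode qHTS in HeLa cells stably expressing a glucocorticoid-response-element beta-lactamase reporter. Fluorescence intensity read with FRET substrate (2 h, room temperature) after 18 h compound treatment at 37 C.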

[19] = biological target: Glucocorticoid receptor (Homo sapiens) (UniProt P04150); assay: qHTS assay to identify small molecule antagonists of the glucocorticoid receptor (GR) signaling pathway (AID 720692; active means well fitted inhibition curve with a large enough effect in the signal ratio in the repeat runs, not every such curve was filed as active; the % refers to the signal ratio)
How it was run: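 Inhibition of dexamethasone-driven (5 nM final) beta-lactamase expression was measured in GRE-reporter HeLa cells over 18 h at 37C. Fluorescence was read after 2 h with the B/G FRET substrate at room temperature.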
On the % scale 0 is the no-effect control and ±100 the full control effect.

CC(C)COC(=O)C(C)C
inactive: Potency [1] | Potency [2] | Potency [3] | Potency [4] | Potency [5] | outcome [6] | outcome [7] | Potency [8] | outcome [9] | outcome [10] | Potency [11] | outcome [12] | outcome [13] | outcome [14] | Potency [15] | outcome [16] | Potency [17] | Potency [18] | Potency [19]

Cc1ccc(N)cc1[N+](=O)[O-]
inactive: Potency [1] | Potency [2] | Potency [3] | Potency [4] | Potency [5] | outcome [6] | outcome [7] | Potency [8] | outcome [9] | outcome [10] | Potency [11] | outcome [13] | outcome [14] | Potency [15] | outcome [16] | Potency [17] | Potency [18] | Potency [19]

CCCCC=O
inactive: Potency [1] | Potency [2] | Potency [3] | Potency [4] | Potency [5] | outcome [7] | Potency [8] | outcome [9] | outcome [10] | Potency [11] | outcome [12] | outcome [13] | outcome [14] | Potency [15] | outcome [16] | Potency [17] | Potency [19]

NCCNC(=O)c1ccc(Cl)cn1
inactive: Potency [1] | Potency [2] | Potency [3] | Potency [4] | outcome [6] | outcome [7] | Potency [8] | outcome [9] | outcome [10] | Potency [11] | outcome [12] | outcome [13] | outcome [14] | Potency [15] | outcome [16] | Potency [17]

CCCCCC[C@@H](CCC)C(=O)O
inactive: Potency [1] | Potency [2] | Potency [3] | Potency [4] | Potency [5] | outcome [6] | outcome [7] | Potency [8] | outcome [9] | outcome [10] | Potency [11] | outcome [12] | outcome [13] | outcome [14] | Potency [15] | outcome [16] | Potency [17]

NC(=S)Nc1cccc2ccccc12
inactive: activation [1] 1.78% [at 8.08 µM] | activity change, negative = cytotoxicity [2] -14.4% [at 8.08 µM] | activity, negative = cytotoxicity [3] -8.88% [at 8.08 µM] | activity change, negative = cytotoxicity [4] 7.63% [at 8.08 µM] | ratio activity, negative = MMP loss [5] -26.9% [at 8.08 µM] | fluorescence, relative to Rose Bengal [6] -0.163% [at 3.72 µM] | fluorescence, % of fluorescein control [7] 0.0274% [at 3.72 µM] | fluorescence, % of fluorescent control [9] -0.0728% [at 3.72 µM] | fluorescence, % of fluorescein [10] 0.198% [at 3.72 µM] | fluorescence, % of fluorescent control [11] -0.0083% [at 3.72 µM] | activity change [12] 0.0539% [at 3.72 µM] | fluorescence, % of fluorescent control [13] -0.0289% [at 3.72 µM] | fluorescence, % of Rose Bengal [14] -0.172% [at 3.72 µM] | fluorescence, % of fluorescent control [15] 0.0279% [at 3.72 µM] | fluorescence, % of fluorescein control [16] 0.006% [at 3.72 µM] | fluorescence, % of fluorescent control [17] -0.0944% [at 3.72 µM] | activation [18] -4.91% [at 6.9 µM] | activity change, negative = inhibition [19] -3.43% [at 7.04 µM]
